Screening data (PubChem)
Compounds with a hit are over-represented: about 9.4% of the library has one in this group of screens.
SMN2 splice up = SMN2 splice variant enhancement | actives 2.8% (n = 210,000) | AID 1458 | Potency, µM (series often up to 46.1 µM), for the others: at the top dose activity change, positive = activation, hits mostly activators | HEK293 SMN2-luciferase splicing reporter, luminescence, 30-36 h; further: % of control where 0% means no effect; nearly all actives have a fitted effect of over 55% in size
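HEK293 cells carry an SMN2 […]–luciferase reporter in which exon 7 inclusion puts luciferase in frame. Cells were plated 10-12 h before compound addition, then incubated 30-36 h at 37C. ONE-Glo luminescence was read; sodium butyrate at 4.5 mM final served as control.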
NPC1 prom act = NPC1 promoter activation | Huh7 NPC1 promoter luciferase reporter, 24 h | Potency, µM (doses to about 9.22 µM), without a hit: at the highest dose activation, usual class: activators | actives 2.4% (n = 320,000) | AID 485313; further: % of control where 0% means no effect; nearly all actives have a fitted effect of over 60% in size
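Compounds in DMSO were transferred onto Huh7 NPC1-luciferase reporter cells pre-incubated 2 h; after 24 h at 37 °C, Amplite reagent was dispensed and luminescence recorded 10 min later.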
FLuc counter = inhibits or activates purified firefly luciferase, miR-21 counter-screen | AID 588342 | actives 6.9% (n = 360,000) | Potency, µM (series often up to 57.5 µM), for inactives: at the highest dose activity change, negative = inhibition, usual class: inhibitors | purified FLuc, Km substrates, luminescence inhibition | P08659;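 further: plate controls were vehicle for no effect and reference inhibitor for full effect; nearly all actives have a fitted effect of over 55% in size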
Target sequence (P08659 whole entry, looked up): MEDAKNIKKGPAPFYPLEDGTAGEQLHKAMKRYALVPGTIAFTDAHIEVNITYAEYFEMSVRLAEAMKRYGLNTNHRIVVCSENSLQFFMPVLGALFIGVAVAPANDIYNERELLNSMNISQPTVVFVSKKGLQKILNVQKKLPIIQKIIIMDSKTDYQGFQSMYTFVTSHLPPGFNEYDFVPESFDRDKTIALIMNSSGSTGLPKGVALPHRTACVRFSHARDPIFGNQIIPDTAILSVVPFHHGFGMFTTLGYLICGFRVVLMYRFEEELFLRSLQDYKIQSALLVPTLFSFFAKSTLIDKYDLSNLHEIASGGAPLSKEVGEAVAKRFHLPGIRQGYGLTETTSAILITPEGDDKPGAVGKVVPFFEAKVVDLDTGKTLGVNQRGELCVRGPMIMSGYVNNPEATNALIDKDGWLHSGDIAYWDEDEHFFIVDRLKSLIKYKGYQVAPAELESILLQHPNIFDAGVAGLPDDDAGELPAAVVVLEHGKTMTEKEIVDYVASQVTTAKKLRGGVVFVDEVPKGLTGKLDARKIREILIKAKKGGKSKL
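Purified P. pyralis luciferase (10nM final) with 10uM D-luciferin and 10uM ATP (Km levels) in 50mM Tris acetate pH 7.5, 10mM Mg acetate, 0.01% Tween-20, 0.05% BSA; qHTS 6-point titration, ~60 µM downward; luminescence read.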
ELG1 repair inh = inhibitors of ELG1-dependent DNA repair in HEK293T cells; HEK293T ELG1-luciferase reporter, luminescence, 16 h; DNA damage induced by 5-fluorouridine; Potency, µM (titrated, usually from 46.1 µM), for the others: top-dose activity change, negative = inhibition, hits mostly inhibitors; actives 2.3% (n = 330,000); further: on the % scale 0 is the no-effect control and ±100 the full control effect; nearly all actives have a fitted effect of over 55% in size
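Cells (2,000 per well) received 5-fluorouridine plus test compound or DMSO and were incubated 16 hr at 37 °C, 5% CO2. Luciferase activity was read by luminescence 30 min after ONE-Glo addition; signal suppression marked inhibition of damage-induced ELG1 function.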
Rab9 prom act = Rab9 promoter activation | Huh7 Rab9 promoter-luciferase reporter, luminescence, 24 h | Potency, µM (series often up to 9.22 µM), for the others: at the highest dose activation, negative = inhibition, usual class: activators | actives 2.8% (n = 320,000) | AID 485297; further: % of control where 0% means no effect; nearly all actives have a fitted effect of over 60% in size
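Huh7 cells stably carrying a Rab9 promoter-luciferase reporter, 1500 cells per well in OP-MEM I with 10% FBS, treated with compound 24 hours at 37C. Luciferase activity read by luminescence after 10 minutes with Amplite reagent.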
ELG1 genotoxic = induces genotoxicity in HEK293T cells with luciferase-tagged ELG1. AID 504466. HEK293T ELG1-luciferase reporter, luminescence, 16 h. Potency, µM (highest dose often 46 µM), for inactives: at the top dose activity change, positive = activation, actives largely listed as activators. actives 1.3% (n = 330,000); further: % of control where 0% means no effect; nearly all actives have a fitted effect of over 60% in size
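Step 1: seed 2,000 HEK293T ELG1-luciferase cells per well. Step 2: add compound or DMSO, incubate 16 hr at 37 °C. Step 3: ONE-Glo, 30 min at room temperature, read luminescence.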
Active calls of the source: *; [ ] = remark or other dose. The call rests on the fitted dose curve; in most records, active means well fitted curve in the direction sought with a large enough effect; inconclusive means small, poorly fitted or top-dose-only effect, or another doubt; inactive means no such curve, though single readings can be large; an effect the other way counts as inactive or inconclusive. Potency means the concentration at half of the fitted maximal effect.

`O=C(Cn1nc2ccccc2n1)N/N=C/c1cc(Cl)cc([N+](=O)[O-])c1O` gave SMN2 splice up -23.2%, NPC1 prom act -1.2%, FLuc counter inconclusive, ELG1 repair inh inconclusive, Rab9 prom act -3.0% and ELG1 genotoxic 5.5%.
For Cc1ccsc1/C=N/NC(=O)c1cc(-c2ccncc2)nc2ccccc12 the results were SMN2 splice up -32.9%, NPC1 prom act -16.8%, FLuc counter -19.9%, ELG1 repair inh inconclusive, Rab9 prom act -28.1% and ELG1 genotoxic 2.4%.
Cc1nc2nc(NCc3ccc(Br)cc3)[nH]n2c(=O)c1Cc1ccccc1 was read as SMN2 splice up 12.7% and FLuc counter inconclusive.
`CC(C)(C)C1CCC(C(=O)Nc2ccc(N3CCOCC3)cc2N2CCOCC2)CC1` (configuration not stated) gave NPC1 prom act -1.5%, FLuc counter 1.7%, ELG1 repair inh 14.6µM*, Rab9 prom act -1.5% and ELG1 genotoxic -2.1%.
C/C(=N\NC(=O)c1ccccc1C)c1cccc([N+](=O)[O-])c1 was read as SMN2 splice up 7.9%, NPC1 prom act -2.3%, FLuc counter inconclusive, ELG1 repair inh inconclusive, Rab9 prom act 10.2% and ELG1 genotoxic 9.3%.
For Nc1ccc2oc3ccccc3c2c1 the results were SMN2 splice up 11.2µM*, NPC1 prom act inconclusive, FLuc counter inconclusive, ELG1 repair inh inconclusive, Rab9 prom act inconclusive and ELG1 genotoxic 22.5%.
CCCn1cc(S(=O)(=O)c2cccc(Cl)c2)c(=O)c2cc(F)c(N3CCCC3)cc21 was read as FLuc counter -0.2%.
`Fc1cccc(Cl)c1-c1nnc2ccc3ccccc3n12` gave SMN2 splice up -51.4%, NPC1 prom act -8.4%, FLuc counter 19µM*, ELG1 repair inh inconclusive, Rab9 prom act -8.2% and ELG1 genotoxic 5.0%.
Cc1cccc(C(=O)N2CCc3cc(CNC(=O)c4ccnn4C)ccc32)c1 was read as FLuc counter 0.9%.
For Cc1cc(C)cc(NC(=O)c2cc(S(=O)(=O)N3CCCC3)ccc2F)c1 the results were FLuc counter -11.1%.
Screening Cc1nnc2c3cnn(-c4ccc(Cl)cc4)c3ncn12 returned SMN2 splice up -8.4%, NPC1 prom act inconclusive, FLuc counter inconclusive, ELG1 repair inh inconclusive, Rab9 prom act inconclusive and ELG1 genotoxic 20.6µM*.
`O=C(Cc1c(F)cccc1Cl)Nc1ccncc1` gave SMN2 splice up -36.5%, NPC1 prom act -2.4%, FLuc counter 3.4%, ELG1 repair inh -1.2%, Rab9 prom act -3.9% and ELG1 genotoxic -7.1%.
For O=C(C1CCN(C2CCN(CC3CC=CCC3)CC2)CC1)N1CCOCC1 (configuration not stated) the results were NPC1 prom act -3.6%, FLuc counter 0.6%, ELG1 repair inh 3.1%, Rab9 prom act -12.2% and ELG1 genotoxic -0.4%.
For Cc1ccc(-n2ncc3c(Nc4ccc5c(c4)OCCO5)ncnc32)cc1Cl the results were FLuc counter -18.1%.
`O=c1c2c(nc3cc(-c4ccc(F)cc4)[nH]n13)CCCC2` gave SMN2 splice up inconclusive, NPC1 prom act inconclusive, FLuc counter 1.51µM*, ELG1 repair inh inconclusive, Rab9 prom act 0.447µM* and ELG1 genotoxic 2.31µM*.
O=C(Nc1cccc(F)c1)c1ccc2oc(=O)n(Cc3ccccc3)c2c1 was read as FLuc counter -11.3%.
Screening O=C(NCCC1=CCCCC1)NC1CCCCC1 returned SMN2 splice up 7.08µM*, NPC1 prom act 1.41µM*, FLuc counter 6.75µM*, ELG1 repair inh inconclusive, Rab9 prom act 0.794µM* and ELG1 genotoxic inconclusive.
`O=c1c(-c2nc3ccccc3s2)cccn1Cc1ccc(Cl)cc1` gave SMN2 splice up -20.0%, NPC1 prom act 22.2%, FLuc counter 13.5µM*, ELG1 repair inh inconclusive, Rab9 prom act inconclusive and ELG1 genotoxic inconclusive.
C#CCn1c(=NC(=O)c2ccco2)sc2cccc(Cl)c21 was read as NPC1 prom act 0.6%, FLuc counter -2.5%, ELG1 repair inh 22.4%, Rab9 prom act 4.9% and ELG1 genotoxic inconclusive.
Screening Cc1ccc2c(c1)sc1nc(-c3cc4ccccc4oc3=O)cn12 returned SMN2 splice up -12.2% and FLuc counter 0.426µM*.
For COC(=O)c1c(SC)nc2ccccc2c1OCc1ccccc1Cl the results were FLuc counter -12.8%.
Screening COc1ccccc1NC(=O)C(=O)NCCc1csc(-c2cccc(F)c2)n1 returned FLuc counter -14.6%.
For Cc1ccc(C)c(C(=O)Nc2nc3ccccc3[nH]2)c1 the results were NPC1 prom act 27.1%, FLuc counter -5.2%, ELG1 repair inh inconclusive, Rab9 prom act 27.3% and ELG1 genotoxic -5.7%.
O=C(CN1CCN(S(=O)(=O)N2CCOCC2)CC1)Nc1cc(Cl)ccc1Cl was read as NPC1 prom act -4.4%, FLuc counter -0.1%, ELG1 repair inh 20.6µM*, Rab9 prom act 0.0% and ELG1 genotoxic -23.9%.
Screening COCCOC(=O)c1c(C)oc2ccc(OC(=O)c3ccco3)cc12 returned SMN2 splice up 7.8%, NPC1 prom act -4.3%, FLuc counter 23.9µM*, ELG1 repair inh inconclusive, Rab9 prom act -1.5% and ELG1 genotoxic 6.7%.
For CC(=O)NC1Sc2ccccc2N=C1c1ccccc1 (configuration not stated) the results were SMN2 splice up inconclusive, NPC1 prom act inconclusive, FLuc counter 12µM*, ELG1 repair inh inconclusive, Rab9 prom act inconclusive and ELG1 genotoxic 13µM*.
Screening O=c1c2ccccc2sn1-c1cc(S(=O)(=O)N2CCOCC2)ccc1N1CCOCC1 returned SMN2 splice up 4.2%, NPC1 prom act 1.0%, FLuc counter 4.78µM*, ELG1 repair inh 7.5%, Rab9 prom act 10.6% and ELG1 genotoxic -3.2%.
COc1cccc(C(=O)Nc2ccc(C3CC3(Cl)Cl)cc2)c1 (configuration not stated) was read as SMN2 splice up 12.6µM*, NPC1 prom act 2.24µM*, FLuc counter 2.69µM*, ELG1 repair inh inconclusive, Rab9 prom act 1.12µM* and ELG1 genotoxic inconclusive.
For Cc1ccc(S(=O)(=O)N2CCN(CC(=O)Nc3ccccc3C(=O)NC3CC3)CC2)cc1 the results were NPC1 prom act -0.9%, FLuc counter 2.6%, ELG1 repair inh -13.1%, Rab9 prom act -0.3% and ELG1 genotoxic 0.6%.
COC(=O)c1ccc(NC(=O)CSc2nc3ccccc3c(=O)[nH]2)cc1 was read as SMN2 splice up -15.4%, NPC1 prom act -3.1%, FLuc counter -4.9%, ELG1 repair inh inconclusive, Rab9 prom act -0.9% and ELG1 genotoxic inconclusive.
O=C(CCOc1ccccc1)NNC(=O)c1ccccc1 was read as ELG1 repair inh -1.4% and ELG1 genotoxic 4.8%.
For Oc1ccc(-c2csc(Nc3ncccn3)n2)cc1 the results were SMN2 splice up 25.1µM*, NPC1 prom act 2µM*, FLuc counter 3.01µM*, ELG1 repair inh inconclusive, Rab9 prom act 0.562µM* and ELG1 genotoxic 4.61µM*.
